Data taken from PubChem BioAssay AID434958 (Southern Research Specialized Biocontainment Screening …, 2010).
Among all 1,200 compounds or so, about 400 (33%) were called active. The rule behind the calls is not given here. A selection follows. Entries with a potency or affinity are not part of this list.

Experiment: mammalian cell cytotoxicity, dose response, cytotoxicity control (AID 434958);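 note: cells exposed to compound for 72 hours before readout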
Conditions: cytotoxicity counter-screen; series mostly up to 40 µM; viability: at the top concentration

Row | SMILES | viability
1 | O=C(COc1ccc2ccccc2c1)Nc1nc2ccccc2[nH]1 | 104% (inactive)
2 | Cc1cc(C)c(OCC(=O)Nc2nc3ccccc3[nH]2)c(C)c1 | 90.8% (inactive)
3 | Cc1ccc(SCc2c(C#N)c3ccccc3n2C)cc1 | 93.7% (inactive)
4 | Clc1ccc(Cn2cc(/C=N/n3cnnc3)c3ccccc32)cc1 | 88% (inactive)
5 | Nc1nc(Sc2ncccc2[N+](=O)[O-])n[nH]1 | 105% (inactive)
6 | Cc1nnnn1/C(=C\c1ccccc1)C(=O)OCC(=O)NC1CCCCC1 | 105% (inactive)
7 | CCOC(=O)CNC(=O)CSc1ncnc2c1cnn2Cc1ccccc1 | 101% (inactive)
8 | Cc1cc(C)n(-c2nc3ccccc3c(=O)n2OCC(=O)N(C)C)n1 | 102% (inactive)
9 | CC1CCN(C(=S)NC(=O)c2ccccc2)CC1 | 103% (inactive)
10 | CCc1cc2c(=O)nc3n(c2s1)Cc1ccccc1/C3=C(/O)c1ccc(F)cc1 | 85.5% (inactive)
11 | CCCSc1nnc(NC(=O)c2sc3nc(-c4cccs4)ccc3c2N)s1 | 89% (inactive)
12 | CCC(CC)c1nnc(NC(=O)c2cc(-c3ccccc3)nc3ccccc23)s1 | 85.5% (inactive)
13 | COc1cc(OC)c(OC)cc1/C=C1\CCC(C2CCCC2)C1=O (stereo unspecified) | 93.4% (inactive)
14 | O=C(NCc1ccc2c(c1)OCO2)C(=O)NC1CCCCC1 | 85.3% (inactive)
15 | CCCCn1nc2cc(C(=O)NCC34CC5CC(CC(C5)C3)C4)ccc2c1OCC | 83.6% (inactive)
16 | O=C(OCC(=O)c1c[nH]c2ccccc12)c1cccc([N+](=O)[O-])c1 | 91.4% (inactive)
17 | O=C(CSc1nnc(-c2ccncc2)o1)c1cccc([N+](=O)[O-])c1 | 99% (inactive)
18 | O=C(Cn1nnc2c(cnn2-c2ccccc2)c1=O)N1CCN(c2ccccc2F)CC1 | 97.6% (inactive)
19 | CCN(CCNC(=O)Nc1ccc(Cl)cc1)c1ccccc1 | 103% (inactive)

Row | SMILES | viability
20 | CCOC(=O)c1nn(-c2ccc(Cl)cc2)cc1O | 98.1% (inactive)
21 | S=c1nccc(-c2ccc3c(c2)CCO3)[nH]1 | 94.1% (inactive)
22 | Cc1ccc(C(=O)Nc2nc3ccccc3s2)s1 | 84.5% (inactive)
23 | CC(=O)Nc1scc(C)c1-c1nc2ccccc2s1 | 88.1% (inactive)
24 | O=C1S/C(=C\C=C\c2ccco2)C(=O)N1c1ccccc1 | 100% (inactive)
25 | O=C1CS/C(=N/N=C2C3CC4CC(C3)CC2C4)N1 | 95% (inactive)
26 | NC(=S)N/N=C/c1ccc(/C=N/NC(N)=S)cc1 | 102% (inactive)
27 | CCOC(OCC)c1cn(Cc2ccc3c(c2)C(=O)c2ccccc2C3=O)nn1 | 92.2% (inactive)
28 | S=C(Nc1ccccc1)Nc1ccc(Cl)cn1 | 92.4% (inactive)
29 | c1ccc(CSc2nnc(-c3ccco3)o2)cc1 | 98.6% (inactive)
30 | O=C(Cn1c(=O)n(CCCC(=O)NC2CCCC2)c(=O)c2ccccc21)NCCC1=CCCCC1 | 110% [at 20 µM] (inactive)
31 | COc1cc(/C=C/c2ccc3cccc([N+](=O)[O-])c3n2)ccc1OCC(=O)O | 107% (inactive)
32 | CCOc1ccc(NC(=O)/C(C#N)=C/c2cn(CC(=O)O)c3ccccc23)cc1 | 102% (inactive)
33 | CC(C)(C)c1nc2scc(-c3cccs3)c2c(=O)o1 | 89.9% (inactive)
34 | O=C(CSc1nnc(-c2cnccn2)n1Cc1ccco1)Nc1ccc(Br)cc1 | 100% (inactive)
35 | CN(NC(=O)c1c(Cl)cccc1Cl)c1cccc(Cl)n1 | 95% (inactive)
36 | Cc1onc(-c2ccccc2Cl)c1C(=O)NCc1ccc2c(c1)cc(C)n2C | 98.7% (inactive)
37 | c1ccc(OCc2nnc(-c3ccccc3)o2)cc1 | 89% (inactive)
38 | CC1(C)CCN2CCC(C)(C)c3c(O)ccc1c32 | 95.8% (inactive)

Row | SMILES | viability
39 | CCN(CC)C(=O)Cn1cc(C(=O)C(=O)N2CCN(c3ccccc3)CC2)c2ccccc21 | 96.2% (inactive)
40 | C#C[C@]1(O)CC[C@H]2[C@@H]3CCC4=C(CCC(=O)C4)[C@H]3CC[C@@]21C | 104% (inactive)
41 | Cc1ccc(SCc2c(-c3ccccc3)nn(C)c2Cl)cc1 | 93.7% (inactive)
42 | O=C(N/N=C/c1c(O)n(Cc2ccc(F)cc2)c(=S)[nH]c1=O)c1ccncc1 | 99.3% (inactive)
43 | COC(=O)Cn1nc(-c2ccccc2)c2ccccc21 | 102% (inactive)
44 | COC(=O)c1c(C(=O)OC)c(C)n(Cc2ccco2)c1C | 102% (inactive)
45 | CCOc1cc(CNCCN(C)C)c(Cl)cc1OCC(=O)NCCc1ccccc1 | 88.7% (inactive)
46 | CCc1ccc(NC(=O)c2c(Cl)nc(C)c(Cl)c2C)cc1 | 80.3% (inactive)
47 | COc1ccc(/C=N\NC(=O)c2sc(N)nc2C)cc1OC | 87.3% (inactive)
48 | O=C(N/N=C/c1c(Cl)cccc1Cl)c1cccc(F)c1 | 88.5% (inactive)
49 | Cc1cc(=O)[nH]c(N/N=C/c2c(O)n(-c3ccccc3)c(=O)c3ccccc23)n1 | 97.6% (inactive)
50 | CCN(CC)C(=O)C1CCCN(c2ccc([N+](=O)[O-])cc2/C=N/NC(=O)c2cccc(O)c2)C1 (stereo unspecified) | 84.6% (inactive)
51 | Cc1ccccc1/C=N\NC(=O)c1csnn1 | 96% (inactive)
52 | Cc1nn(-c2ccccc2)cc1/C=N/NC(N)=S | 106% (inactive)
53 | CCc1ccc(NC(=S)Nc2ccc3[nH]c(=O)[nH]c3c2)cc1 | 94.7% (inactive)
54 | COc1ccc([N+](=O)[O-])cc1NC(=O)c1ccc(Br)s1 | 96.1% (inactive)
55 | CCOC(=O)c1c(NC(=O)COC(=O)c2ncc(Cl)c(Cl)c2Cl)sc(C(=O)N(C)C)c1C | 101% (inactive)
56 | COc1cc(OC)c2ccc(=O)oc2c1C(CC(=O)N1CCN(c2ccccc2)CC1)c1ccc2c(c1)OCO2 (stereo unspecified) | 108% (inactive)
